# Measurements: PubChem BioAssay (NCATS)
# Several values for one entry are separate records, joined by “and”; a condition that tells them apart may be missing. Equal values may be shown once. Records with an inconclusive call do not appear. Activity calls are given as the source filed them. Unless noted, calls follow the shape of the full dose curve.
# Tests used:
# [1] = biological target: Cytochrome P450 1A2 (Homo sapiens) (UniProt P05177); assay: p450-cyp1a2 (AID 410); conditions: recombinant CYP1A2, luciferin-ME demethylation, luminescence; series mostly up to 57 µM; also: potency is read from the fitted curve at half-maximal effect;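 as to activity change, negative = inhibition: -100% = full effect of reference inhibitor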
# How it was run: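 Human CYP1A2 (20nM) demethylated Luciferin-ME at its Km (100uM) in 100mM KPO4. After 10 min compound preincubation, NADPH regeneration ran the reaction 60 min at room temperature. Luciferin was read by luminescence, normalized to 57 uM furafylline.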
# [2] = NFAT Signaling Pathway (AID 444; active = well fitted curve in either direction with a large enough effect, not every such curve was filed as active;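 also: carbachol stimulus at about its EC50 of 1 µM final; % is scaled to controls: 0 for no effect and ±100 for the full control effect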); conditions: Jurkat NFAT-bla M1, carbachol, beta-lactamase ratio, 5 h; at 38 µM (top of the series) unless noted
# How it was run: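 Jurkat cells with NFAT-driven β-lactamase reporter and co-expressed M1 receptor, stimulated with carbachol (final 1 uM, ~EC50), compound titration, 5 h at 37 °C. CCF4 loaded 1 h at RT; 460/530 nm ratio gave %activity and AC50.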
# [3] = Cell Viability - BJ (AID 421); conditions: BJ fibroblast viability, qHTS;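 also: potency is read from the fitted curve at half-maximal effect; cells exposed to compound for 40 hours at 37 °C before readout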
# How it was run: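 Quantitative HTS: ATP depletion in BJ cells after 40 hr compound exposure in complete culture medium, detected with CellTiter-Glo; AC50 from standard Hill fits.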
# [4] = Cell Viability - Jurkat (AID 426;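 active = dose-dependent loss of cell ATP signal giving a full or clear fitted curve, ranked by lower potency value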; also: potency is read from the fitted curve at half-maximal effect); conditions: qHTS
# How it was run: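 Jurkat (clone E6-1, human T-cell leukemia) cells, 5000/well in complete medium, were exposed to compound for 40 hr at 37 °C. Viability was read as intracellular ATP by CellTiter-Glo luminescence; AC50 came from Hill fits of concentration-response data.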
# [5] = Cell Viability - Hek293 (AID 427;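 active = compounds whose dose-response curve shows a full or clear partial loss of cell viability, called from curve shape rather than a numeric limit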;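 also: potency is read from the fitted curve at half-maximal effect; cells exposed to compound for 40 hours at 37 °C before reading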); conditions: qHTS
# How it was run: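 AC50 values derive from Hill-modelled concentration-response of ATP-based luminescence, normalized between DMSO-only and 100 uM tamoxifen controls. Cells were exposed in complete culture medium for 40 hr at 37 °C before detection.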
# [6] = Cell Viability - HepG2 (AID 433); conditions: qHTS;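 also: potency is read from the fitted curve at half-maximal effect; potency for ATP loss meaning cytotoxicity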
# How it was run: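 HepG2 hepatocellular carcinoma cells (1500/well) were treated with compounds for 40 h at 37 °C in complete medium; intracellular ATP was read by CellTiter-Glo luminescence. Data were normalized to DMSO and 100 uM tamoxifen, and AC50 came from Hill fits.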
# [7] = Cell Viability - MRC5 (AID 434); conditions: MRC5 lung fibroblast viability, qHTS;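 also: potency is read from the fitted curve at half-maximal effect; potency reflects cytotoxicity seen as loss of intracellular ATP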
# How it was run: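 MRC5 normal human lung fibroblasts, 1500 cells/well, exposed to compound for 40 hr at 37 C. Cellular ATP was read by CellTiter-Glo luminescence; data normalized to DMSO and 100 uM tamoxifen, with AC50 from Hill fits.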
# [8] = Cell Viability - SK-N-SH (AID 435); conditions: SK-N-SH neuroblastoma cell viability qHTS;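 also: potency is read from the fitted curve at half-maximal effect; compound exposure lasted 40 h at 37 °C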
# How it was run: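 SK-N-SH human neuroblastoma cells (1500/well) were exposed to compounds in complete medium for 40 h at 37 °C, and intracellular ATP was then measured by CellTiter-Glo luminescence. AC50 was taken from Hill fits, normalized to DMSO and 100 uM tamoxifen.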
# [9] = AP1 Signaling Pathway (AID 357; active = well fitted curve in either direction with a large enough effect, not every such curve was filed as active; also: % is scaled to controls: 0 for no effect and ±100 for the full control effect); conditions: ME-180 (cervical carcinoma) AP-1-bla reporter, EGF-induced, beta-lactamase ratio, 5 h
# How it was run: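 Titration-series screen for positive or negative modulators of EC50 EGF-induced signaling in ME-180 cells carrying an AP-1-driven beta-lactamase reporter. After 5 hours at 37 degrees Celsius, CCF4 460nm/530nm emission ratio gave %Activity; AC50 values derived.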
# Chain of Cytochrome P450 1A2 (Homo sapiens) (P05177 whole entry, looked up): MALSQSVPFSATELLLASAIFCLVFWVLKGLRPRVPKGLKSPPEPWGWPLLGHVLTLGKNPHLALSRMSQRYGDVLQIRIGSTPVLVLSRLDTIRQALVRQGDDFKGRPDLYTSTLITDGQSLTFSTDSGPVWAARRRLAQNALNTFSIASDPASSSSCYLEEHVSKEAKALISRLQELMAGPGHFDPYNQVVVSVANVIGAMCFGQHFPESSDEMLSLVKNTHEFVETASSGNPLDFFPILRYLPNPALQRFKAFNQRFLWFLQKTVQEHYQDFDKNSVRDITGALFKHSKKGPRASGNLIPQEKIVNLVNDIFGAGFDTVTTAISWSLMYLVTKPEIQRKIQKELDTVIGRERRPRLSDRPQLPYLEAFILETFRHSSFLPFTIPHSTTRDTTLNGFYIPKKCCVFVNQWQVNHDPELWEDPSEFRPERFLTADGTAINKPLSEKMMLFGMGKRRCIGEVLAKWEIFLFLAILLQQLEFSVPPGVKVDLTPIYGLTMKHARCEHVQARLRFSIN
smiles,measurement,setting,value
N#C/C(=C\c1c[nH]c2ccccc12)C(=O)c1ccc(O)c(O)c1,Potency,[1],1.26 µM (active)
same,"activity change, negative = inhibition",[2],0.356% (inactive)
Cn1cc(C2=C(c3ccc(Cl)cc3Cl)C(=O)NC2=O)c2ccccc21,Potency,[1],3.16 µM (active)
COC1=C(OC)C(=O)c2ccccc2C1=O,Potency,[1],3.98 µM (active)
Nc1nc2ccc([N+](=O)[O-])cc2s1,Potency,[3],> 92 µM (inactive)
same,Potency,[4],> 92 µM (inactive)
same,Potency,[5],> 92 µM (inactive)
same,Potency,[6],> 92 µM (inactive)
same,Potency,[7],> 92 µM (inactive)
same,Potency,[8],> 92 µM (inactive)
C#C[C@]1(O)CC[C@H]2[C@@H]3CCc4cc(O)ccc4[C@H]3CC[C@@]21C,Potency,[3],> 92 µM (inactive)
same,Potency,[5],> 92 µM (inactive)
same,Potency,[6],> 92 µM (inactive)
same,Potency,[8],25.5 µM (inactive)
CN(C)c1ccc(N=NS(=O)(=O)O)cc1,Potency,[3],> 92 µM (inactive)
same,Potency,[5],> 92 µM (inactive)
same,Potency,[7],> 92 µM (inactive)
same,Potency,[8],> 92 µM (inactive)
c1ccc2sc(SSc3nc4ccccc4s3)nc2c1,Potency,[3],> 92 µM (inactive)
same,Potency,[4],> 92 µM (inactive)
same,Potency,[5],> 92 µM (inactive)
same,Potency,[6],> 92 µM (inactive)
same,Potency,[7],> 92 µM (inactive)
same,Potency,[8],> 92 µM (inactive)
Oc1cc2c(cc1O)CN(C(=S)NCCc1ccc(Cl)cc1)CCC2,Potency,[1],12.6 µM (active) and 20 µM (active)
same,"activity change, negative = inhibition",[2],-18.1% (inactive)
COc1cc(CNC(=O)CCCC/C=C/C(C)C)ccc1O,Potency,[3],> 92 µM (inactive)
same,Potency,[4],> 92 µM (inactive)
same,Potency,[5],> 92 µM (inactive)
same,Potency,[6],> 92 µM (inactive)
same,Potency,[7],> 92 µM (inactive)
same,Potency,[8],> 92 µM (inactive)
Nc1ccc([N+](=O)[O-])cc1O,Potency,[3],> 92 µM (inactive)
same,Potency,[4],> 92 µM (inactive)
same,Potency,[5],> 92 µM (inactive)
same,Potency,[6],> 92 µM (inactive)
same,Potency,[7],> 92 µM (inactive)
same,Potency,[8],> 92 µM (inactive)
CN1CCC[C@H]1c1cccnc1,Potency,[3],> 92 µM (inactive)
same,Potency,[4],> 92 µM (inactive)
same,Potency,[5],> 92 µM (inactive)
same,Potency,[6],> 92 µM (inactive)
same,Potency,[7],> 92 µM (inactive)
same,Potency,[8],> 92 µM (inactive)
O=C1CN(/N=C/c2ccc([N+](=O)[O-])o2)C(=O)N1,Potency,[3],> 92 µM (inactive)
same,Potency,[4],7.84 µM (active)
same,Potency,[7],> 92 µM (inactive)
N#C/C(=C\c1ccc(O)c(O)c1)C(=O)NCc1ccccc1,"activity change, negative = inhibition",[9]; at 38 µM (top of the series),-8.08% (inactive)
same,Potency,[1],12.6 µM (active) and 7.94 µM (active)
same,"activity change, negative = inhibition",[2],-14.7% (inactive)
O=c1[nH]c2cc(C(F)(F)F)ccc2n1-c1cc(C(F)(F)F)ccc1O,"activity change, negative = inhibition",[9]; at 38 µM (top of the series),-14.9% (inactive)
same,"activity change, negative = inhibition",[2],7.55% (inactive)
COc1ccccc1N1CCN(CCN(C(=O)c2ccc(I)cc2)c2ccccn2)CC1,"activity change, negative = inhibition",[9]; at 38 µM (top of the series),-13.6% (inactive)
same,"activity change, negative = inhibition",[2],-16.4% (inactive)
N=C1N=C(N)c2cc3ccccc3cc21,Potency,[3],62.7 µM (active)
same,Potency,[4],32.2 µM (active)
same,Potency,[6],54.6 µM (active)
same,Potency,[8],33.3 µM (active)
O=C(O)c1cc(O)c(O)c(O)c1,Potency,[3],> 92 µM (inactive)
same,Potency,[6],> 92 µM (inactive)
same,Potency,[7],> 92 µM (inactive)
N=c1ccn2c(n1)O[C@H]1[C@H](O)[C@@H](CO)O[C@H]12,Potency,[1],inactive
O=C(Nc1ccccc1)c1cc([N+](=O)[O-])ccc1Cl,Potency,[1],5.01 µM (active) and 631 nM (active)
COc1cc(/C=C/C(=O)CC(=O)/C=C/c2ccc(O)c(OC)c2)ccc1O,"activity change, negative = inhibition",[9]; at 17.2 µM (top of the series),22.5% (inactive)
same,Potency,[4],28.2 µM (active)
same,Potency,[5],42.7 µM (active)
same,Potency,[6],> 92 µM (inactive)
same,Potency,[7],45.2 µM (active)
same,Potency,[8],22.9 µM (active)
CC(C)NCC(O)COc1cccc2ccccc12 (configuration not stated),Potency,[3],> 92 µM (inactive)
same,Potency,[5],> 92 µM (inactive)
same,Potency,[6],> 92 µM (inactive)
same,Potency,[7],> 92 µM (inactive)
same,Potency,[8],> 92 µM (inactive)
CN(C)CCC(c1ccc(Cl)cc1)c1ccccn1 (configuration not stated),Potency,[3],> 92 µM (inactive)
same,Potency,[4],> 92 µM (inactive)
same,Potency,[5],> 92 µM (inactive)
same,Potency,[6],> 92 µM (inactive)
same,Potency,[7],> 92 µM (inactive)
same,Potency,[8],> 92 µM (inactive)
O=c1cc(-c2ccccc2)oc2ccccc12,Potency,[3],> 92 µM (inactive)
same,Potency,[4],> 92 µM (inactive)
same,Potency,[5],> 92 µM (inactive)
same,Potency,[6],> 92 µM (inactive)
same,Potency,[7],> 92 µM (inactive)
same,Potency,[8],> 92 µM (inactive)
Nc1ccc(C(=O)O)c(O)c1,"activity change, negative = inhibition",[9]; at 17.2 µM (top of the series),2.89% (inactive) and -3.6% (inactive)
same,"activity change, negative = inhibition",[2],10.1% [at 17.2 µM] (inactive) and -5.83% [at 17.2 µM] (inactive)
CC1(C)S[C@@H]2[C@H](NC(=O)[C@H](N)c3ccccc3)C(=O)N2[C@H]1C(=O)O,"activity change, negative = inhibition",[9]; at 17.2 µM (top of the series),6.1% (inactive)
same,Potency,[3],> 92 µM (inactive)
same,Potency,[4],> 92 µM (inactive)
same,Potency,[5],> 92 µM (inactive)
same,Potency,[6],> 92 µM (inactive)
same,Potency,[7],> 92 µM (inactive)
same,Potency,[8],> 92 µM (inactive)
C[C@@H](NC(=O)/C(C#N)=C/c1ccc(O)c(O)c1)c1ccccc1,Potency,[1],31.6 µM (active)
CCCCCCCCCCCCCCCCCC(=O)O,Potency,[3],> 92 µM (inactive)
same,Potency,[4],> 92 µM (inactive)
same,Potency,[5],> 92 µM (inactive)
same,Potency,[6],> 92 µM (inactive)
same,Potency,[7],> 92 µM (inactive)
same,Potency,[8],> 92 µM (inactive)
S=c1[nH]c2ccccc2s1,Potency,[3],> 92 µM (inactive)
same,Potency,[4],> 92 µM (inactive)
same,Potency,[5],> 92 µM (inactive)
same,Potency,[6],> 92 µM (inactive)
same,Potency,[7],> 92 µM (inactive)
same,Potency,[8],> 92 µM (inactive)
NCCO,Potency,[3],> 92 µM (inactive)
same,Potency,[4],> 92 µM (inactive)
same,Potency,[5],> 92 µM (inactive)
same,Potency,[6],> 92 µM (inactive)
same,Potency,[7],> 92 µM (inactive)
same,Potency,[8],> 92 µM (inactive)
Cc1c(N)c(=O)n(-c2ccccc2)n1C,"activity change, negative = inhibition",[9]; at 17.2 µM (top of the series),7.65% (inactive)
same,"activity change, negative = inhibition",[2],-9.93% [at 17.2 µM] (inactive)
CCCOC(=O)c1ccc(O)cc1,Potency,[3],> 92 µM (inactive)
same,Potency,[4],> 92 µM (inactive)
same,Potency,[5],> 92 µM (inactive)
same,Potency,[6],> 92 µM (inactive)
same,Potency,[7],> 92 µM (inactive)
same,Potency,[8],> 92 µM (inactive)
